# High-throughput results (PubChem)
# Sfp PPTase inh: inhibitors of Bacillus subtilis Sfp phosphopantetheinyl transferase. 3.5% of 310,000 active. AID 1490. Q9F4F7. Potency, µM, for the others: largest response in the series, negative = inhibition, usual class: inhibitors. Biochemical Sfp PPTase activity, qHTS;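 also: the enzyme is Sfp with the accession as filed and its product quenches rhodamine fluorescence; potency is read from the fitted curve at half-maximal effect; 0% = enzyme reaction without inhibitor and -100% = no enzyme wells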
#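 Compounds were incubated with enzyme (final 15 nM) for 15 min at room temperature before substrate addition started the reaction. Fluorescence at 525 nm excitation, 598 nm emission was recorded immediately and after 30 minutes.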
# Tau fibril FP: tau fibrillization inhibition (FP) | P10636 | K18 P301L tau heparin fibrillization, Alexa594 FP, 6 h | Potency, µM (top dose mostly 57.7 µM), for inactives: top-dose activity, negative = inhibition, usual class: inhibitors | 0.39% of 280,000 active; also: potency is read from the fitted curve at half-maximal effect; nearly all actives have a fitted effect of over 55% in size
# Target sequence (P10636 561-689 P618L limits assumed): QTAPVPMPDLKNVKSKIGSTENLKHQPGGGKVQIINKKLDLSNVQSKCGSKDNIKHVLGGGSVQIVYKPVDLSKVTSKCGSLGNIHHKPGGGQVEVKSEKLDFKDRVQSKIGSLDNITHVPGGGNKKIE
#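 Recombinant K18 P301L […], labeled with Alexa 594 at 0.24 uM over 15 uM unlabeled; heparin inducer 20 uM final; 37 C, 6 hr; FP endpoint.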
# G9a inh: blocks human histone lysine methyltransferase G9a; Q96KQ7; G9a H3K9 monomethylation, AlphaScreen, 2 h; Potency, µM (top dose mostly 102 µM), for inactives: at the top dose activity, negative = inhibition, hits mostly inhibitors; 8.8% of 350,000 active; AID 504332; also: potency is read from the fitted curve at half-maximal effect; nearly all actives have a fitted effect of over 75% in size
# Target sequence (Q96KQ7 913-1193 limits assumed): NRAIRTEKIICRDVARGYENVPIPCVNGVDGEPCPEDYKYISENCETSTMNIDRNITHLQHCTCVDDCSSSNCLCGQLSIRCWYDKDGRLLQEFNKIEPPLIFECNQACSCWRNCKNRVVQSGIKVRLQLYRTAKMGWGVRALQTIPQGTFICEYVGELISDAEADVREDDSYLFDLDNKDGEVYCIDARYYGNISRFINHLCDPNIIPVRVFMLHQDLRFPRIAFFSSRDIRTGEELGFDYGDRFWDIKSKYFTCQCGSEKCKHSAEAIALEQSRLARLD
#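 Signal arises when biotinylated H3K9 peptide, once monomethylated, bridges streptavidin donor and antibody-captured acceptor beads. Enzyme at 20 nM was preincubated 15 min with test compounds; peptide 500 nM and SAM 20 uM then reacted for 2 h.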
# Tau fluor cs: counter-screen for tau fibril formation inhibitors. AID 1463. tau K18 P301L Alexa594 fluorescence, heparin fibrillization. Potency, µM (titrated, usually from 57.7 µM), without a hit: top-dose activity change, negative = decrease. 0.93% of 280,000 active; also: potency is read from the fitted curve at half-maximal effect; nearly all actives have a fitted effect of over 55% in size
#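 Human K18 P301L tau (15 uM unlabeled plus 0.24 uM Alexa 594-labeled, final) in 100 mM sodium acetate pH 7 was mixed with compound and 20 uM heparin and incubated 6 hr at 37 C.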
# FBPA coupling cs: counter-screen for Giardia aldolase inhibitors: coupling enzyme system; coupling enzyme system counterscreen, AmpLite Red fluorescence; 0.67% of 290,000 active; activity change, negative = inhibition, % at 58.2 µM, hits read low; AID 2472; in the data active = activity change below about -30%
#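 Coupling enzymes only (glyceraldehyde-3-phosphate) + compound, at 57.5 uM final, 10 min RT; add substrate/coupling/AmpLite Red mix, 20 min RT; fluorescence ex 525/em 598 nm. Actives flag coupling-system interference.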
# Tau ThT inhib: tau fibrillization inhibition (ThT binding); P10636; recombinant tau K18 P301L (four-repeat tau fragment), heparin-induced fibrillization, ThT fluorescence; Potency, µM (titrated, usually from 57.4 µM), inactives show top-dose activity, negative = inhibition, actives largely listed as inhibitors; 2.1% of 270,000 active; also: potency is read from the fitted curve at half-maximal effect; nearly all actives have a fitted effect of over 55% in size
#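 Aggregation was driven by heparin (20 uM final) acting on recombinant tau […] bearing P301L in 100 mM sodium acetate pH 7; fibrils were detected with Thioflavin T.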
# An asterisk follows results filed as active; ? = inconclusive; . = not tested or not shown; [ ] = dose if it differs, or a comment. Sampled rows, rich in hits. Any-hit rate of the full collection: about 11%. Unless noted, calls follow the shape of the dose curve; as a rule, active = well fitted curve in the direction sought with a large enough effect; inconclusive = small, poorly fitted or top-dose-only effect, or another doubt; inactive = no such curve, though single readings can be large; an effect the other way counts as inactive or inconclusive. Unless noted, % is scaled to controls: 0 for no effect and ±100 for the full control effect.
SMILES,Sfp PPTase inh,Tau fibril FP,G9a inh,Tau fluor cs,FBPA coupling cs,Tau ThT inhib
CC(C)Cc1nn2cc(-c3cccc(Br)c3)nc2s1,.,-1.8%,65.3%[59 µM],-13.1%,.,-15.8%
O=C(O)CCN1CC2([N+](=O)[O-])C=CC(=O)C([N+](=O)[O-])(C1)C2CC(=O)c1ccccc1 (centres undefined),?,6.3%,?,0.9%,-51.7*,10.9%
O=S(=O)(Nc1ccc(Cl)cc1)c1ccc(N2CCOCC2)c(NC(=S)NC2CC2)c1,-85.7%,-8.3%,7.94µM*,-10.4%,1.6,-12.4%
CC(=O)c1ccc(NC(=O)C(C)OC(=O)c2ccc(Br)o2)cc1 (centres undefined),.,.,-35.1%[12.7 µM],.,.,.
c1coc(-c2nc3nc4ccccc4nc3n2-c2ccc3c(c2)OCCO3)c1,-2.9%,9.8%,9.3%[2.33 µM],3.5%,-1.3,-13.8%
CC(C)Cc1cc(CN2CCC(CO)(Cc3cccc(C(F)(F)F)c3)CC2)[nH]n1,-13.2%,16.4%,.,-3.3%,2.0,-8.5%
CC1CC(C)CN(C(=O)c2ccc3c(c2)N(Cc2ccccc2)CCS3)C1 (centres undefined),?,7.6%,39.8µM*,-29.6%,1.3,?
COc1ccc(C(=O)/C=C/C(=O)N(Cc2ccccc2)C(C(=O)NC2CCCCC2)c2ccncc2)c(O)c1 (centres undefined),-1.6%,-1.2%,4.1%[59 µM],-5.9%,-1.5,-12.5%
O=S(=O)(Nc1cc(O)cc2cccnc12)c1ccc(Cl)s1,-25.0%,.,.,.,-63.9*,.
COc1cccc(/C=N/c2oc(-c3ccccc3)cc2C#N)c1O,?,1.3%,-49.8%[59 µM],-27.4%,-1.5,14.1µM*
CCOC(=O)COc1ccc2nsnc2c1Cl,15.9%,-4.2%,12.6%[2.33 µM],-8.0%,2.0,-12.4%
C=CCN=c1scc(C)n1/N=C/c1ccc(O)c(O)c1,31.6µM*,3.0%,?,?,-9.6,?
COc1cccc(OC(=O)CSc2nnc(-c3ccccc3OC)o2)c1,.,-8.1%,-8.0%[59 µM],4.2%,.,6.6%
CCC1CCCCN1CCCNC(=O)CS(=O)(=O)Cc1nc(-c2cccc(OC)c2)oc1C (centres undefined),6.5%,.,-40.6%,.,1.4,.
CCN1CCN(C(=O)c2ccccc2Nc2ccc(SC(F)F)cc2)CC1,10.5%,-4.1%,50.1µM*,-10.8%,-1.4,-7.6%
Clc1nssc1=Nc1nncs1,.,.,-0.3%[0.501 µM],.,.,.
COc1ccc(-c2nc(CSCC(=O)N3CCc4ccccc4C3)c(C)o2)cc1OC,-19.7%,-19.4%,35.5µM*,-2.0%,-5.2,?
COc1ccc(C(=O)COC(=O)CN2C(=O)C3C4CCC(C4)C3C2=O)cc1 (centres undefined),19.2%,.,11.0%,.,0.7,.
CCc1ccc(C(=O)NC2=NC(c3cc(OC)ccc3OC)CC(=O)N2)cc1 (centres undefined),.,-17.9%,-2.6%[59 µM],-5.1%,.,-5.8%
Cc1cc(C)c(S(=O)(=O)Nc2ccc(N(C)C)cc2)c(C)c1-n1cnnn1,-2.5%,.,3.55µM*,.,-9.3,.
Cc1cc(N2C(=O)C(O)=C(C(=O)c3ccc(C)o3)C2c2cccc(Oc3ccccc3)c2)no1 (centres undefined),-26.6%,.,.,.,7.9,.
O=C(CC(c1ccco1)C1CCCCC1=O)c1ccco1 (centres undefined),-4.7%,-4.3%,56.2µM*,-6.6%,2.7,-16.3%
O=c1c2sc3ccccc3c2[nH]c(=S)n1CCN1CCOCC1,44.7µM*,-2.8%,3.55µM*,-14.9%,0.6,?
Cc1ccc2[nH]c(C)c(CCNC(=O)c3c(N)no[n+]3[O-])c2c1,-7.3%,16.9%,?,?,-0.1,?
Cc1cc(C(=O)N/N=C/c2cc(Cl)cc([N+](=O)[O-])c2O)c2ccccc2n1,1.3%,13.8%,?,?,-3.0,7.08µM*
SMILES,Sfp PPTase inh,Tau fibril FP,G9a inh,Tau fluor cs,FBPA coupling cs,Tau ThT inhib
CCOc1ncccc1C(=O)Nc1cc(S(=O)(=O)N2CCCCC2)ccc1OC,.,.,10µM*,.,.,.
O=C(O)c1ccc(Nc2nc(-c3cccnc3)cs2)cc1,89.1µM*,.,?,.,0.7,.
O=C(/C(C=Nc1cccc(C(F)(F)F)c1)=C(/O)c1ccco1)C(F)(F)F,-4.1%,7.6%,?,4.6%,-6.6,5.0%
N#C/C(=C\c1ccc(-c2ccccc2C(=O)O)o1)c1nc2ccccc2[nH]1,0.2%,-7.5%,39.8µM*,-20.9%,11.1,?
CCCn1c(=O)c2ccccc2n2c(SCCNCCO)nnc12,35.5µM*,.,2.82µM*,.,1.4,.
COc1cc(Cl)c(NC(=O)CN(C)S(=O)(=O)c2ccc3[nH]c4c(c3c2)CCCC4)c(OC)c1,.,7.9%,?,?,.,-6.9%
CC1CCc2nc3ncn(Cc4ccccc4F)c(=O)c3cc2C1 (centres undefined),.,-6.5%,14.4%[59 µM],-3.6%,.,-4.3%
CCOc1ccc(-c2nc(SCC(=O)c3ccccc3)n[nH]2)cc1,.,-10.3%,14.1µM*,-9.0%,.,-4.9%
CCN(c1ccccc1)S(=O)(=O)c1ccc2[nH]cc(C(=O)NCc3ccc(C)cc3)c(=O)c2c1,.,3.55µM*,-14.2%[59 µM],?,.,11.4%
COc1cc(C)ccc1OCc1cc(C(=O)N(Cc2c(C)nn(C)c2C)C2CC2)no1,6.8%,.,9.4%,.,0.7,.
CCN(C(=O)CN1C(=O)NC2(CCc3ccccc32)C1=O)C1CCCCC1 (centres undefined),.,.,44.7µM*,.,.,.
COc1cccc(CC(=O)Nc2ccc3nc(N4CCC(C)CC4)cc(C)c3c2)c1,.,?,2.2%[59 µM],14.1µM*[quencher],.,?
COC(=O)N1CC=CC1(C)C(=O)NCc1ccc(C)o1 (centres undefined),?,?,.,-19.2%,-8.0,22.4µM*
Cc1ccc(S(=O)(=O)NC(C(=O)Oc2ccc3c(C(F)(F)F)cc(=O)oc3c2)c2ccccc2)cc1 (centres undefined),-11.8%,10.5%,7.08µM*,-3.6%,11.0,6.0%
Cc1cccc(C(=O)Nc2nnc(S(=O)(=O)N(C)Cc3ccc(Cl)cc3)s2)c1,.,-8.4%,-5.3%[59 µM],-19.2%,.,11.0%
COc1ccccc1NC(=O)Nc1nc(CC(=O)Nc2cc(F)ccc2F)cs1,.,.,31.6µM*,.,.,.
COc1ccc(C(=O)N/N=C(/C)c2cccc(NC(=O)c3ccncc3)c2)cc1OC,18.6%,.,-2.4%[0.501 µM],.,.,.
O=C(O)c1ccccc1-c1cn2cc(Cl)ccc2n1,6.7%,2.3%,26.2%,0.8%,-8.5,-7.1%
COc1ccc(NC(=O)C(=O)NCCc2csc3nc(-c4ccccc4C)nn23)cc1,.,-0.2%,2.1%[59 µM],-7.7%,.,-5.9%
CCOc1ccc(NC(=O)Cn2cc(C(=O)c3ccc(F)cc3)c(=O)c3cc4c(cc32)OCO4)cc1,.,12.1%,1.7%[59 µM],-18.4%,.,-7.5%
Cc1ccc2occ(CC(=O)N(Cc3ccc(C(C)C)cc3)C3CCS(=O)(=O)C3)c2c1 (centres undefined),.,11.1%,-24.9%[59 µM],-16.7%,.,-9.9%
